Measurements taken from PubChem BioAssay (Tox21).
Inconclusive results are not listed. Calls of active or inactive are those of the source. Unless noted, calls follow the shape of the dose curve; as a rule, active = well fitted curve in the direction sought with a large enough effect in the repeat runs; inconclusive = weak or mixed curves; inactive = no such curve, though single readings can be large; an effect the other way counts as inactive or inconclusive.

Assays:
[1] = qHTS assay to identify small molecule antagonists of the retinoid acid receptor (RAR) signaling pathway - cell viability counter screen (AID 1159551); also: nearly all actives have a fitted effect of over 35% in size
Method in brief: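 Following overnight attachment, C3RL4 reporter cells received DMSO-dissolved compounds and then retinol (1 uM final). Six hours later at 37 C, ATP content was measured by CellTiter-Glo luminescence.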

[2] = qHTS assay to identify small molecule antagonists of the retinoic acid receptor (RAR) signaling pathway (AID 1159552; also: nearly all actives have a fitted effect of over 50% in size)
Method in brief: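 Using a RARE-driven luciferase construct in C3RL4 cells, retinol at 1 uM final provided the agonist stimulus while compounds were co-applied. After 6 hours at 37 C, luminescence was recorded to flag inhibitors of retinol signaling.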

[3] = qHTS assay to identify small molecule agonists of the retinoic acid receptor (RAR) signaling pathway (AID 1159553)
Method in brief: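 Cell line C3RL4, RARE luciferase reporter. Treatment: compounds in DMSO, 6 hr, 37 C, 5% CO2, after overnight plating. Detection: luminescence, 30 min RT after reagent.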

[4] = qHTS assay to identify small molecule antagonists of the estrogen related receptor (ERR) signaling pathway from Tox21 library - cell viability counter screen (AID 1224834); also: nearly all actives have a fitted effect of over 30% in size
Method in brief: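 Viability readout (CellTiter-Fluor fluorescence, 30 min at 37 C) multiplexed with the ERR assay; cells treated 17.5 h at 37 C with compounds delivered in DMSO.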

[5] = target: Luciferin 4-monooxygenase (Photinus pyralis) (UniProt P08659); test: qHTS assay to identify small molecule inhibitors of firefly luciferase (AID 1224835); also: nearly all actives have a fitted effect of over 25% in size
Sequence of Luciferin 4-monooxygenase (Photinus pyralis) (P08659 whole entry, looked up): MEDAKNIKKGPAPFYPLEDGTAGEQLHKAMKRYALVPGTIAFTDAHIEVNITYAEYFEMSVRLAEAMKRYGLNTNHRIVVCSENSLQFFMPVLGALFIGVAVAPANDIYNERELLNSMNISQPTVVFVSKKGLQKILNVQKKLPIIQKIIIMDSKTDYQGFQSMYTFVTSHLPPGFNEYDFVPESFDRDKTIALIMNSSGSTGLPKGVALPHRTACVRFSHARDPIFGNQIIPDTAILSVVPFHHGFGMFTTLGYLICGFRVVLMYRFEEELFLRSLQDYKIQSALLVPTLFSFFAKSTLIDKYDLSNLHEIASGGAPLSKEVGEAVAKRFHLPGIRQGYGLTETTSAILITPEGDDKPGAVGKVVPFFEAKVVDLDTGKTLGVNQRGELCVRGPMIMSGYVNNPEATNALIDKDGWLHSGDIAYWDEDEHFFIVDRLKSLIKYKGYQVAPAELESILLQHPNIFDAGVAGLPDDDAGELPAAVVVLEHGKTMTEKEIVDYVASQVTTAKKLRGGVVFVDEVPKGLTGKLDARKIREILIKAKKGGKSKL
Method in brief: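 Biochemical qHTS: compounds run as interplate titrations against purified firefly enzyme, with D-luciferin and ATP each at its KM concentration. Light output recorded by CCD imaging.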

[6] = qHTS assay to identify small molecule agonists of the constitutive androstane receptor (CAR) signaling pathway - cell viability counter screen (AID 1224836); also: nearly all actives have a fitted effect of over 45% in size
Method in brief: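 Multiplexed viability check: HepG2-CYP2B6-hCAR cells, 15-point compound dosing, 0.75 uM PK11195 final, 23 h at 37 C, CellTiter-Fluor fluorescence.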

[7] = qHTS assay to identify small molecule antagonists of the estrogen related receptor signaling pathway with the pleiotropic PPARgamma coactivator (PGC) from Tox21 10K library - cell viability counter screen (AID 1224840; active = well fitted cell-killing curve with a large enough effect in the repeat runs, not every such curve was filed as active; also: nearly all actives have a fitted effect of over 40% in size)
Method in brief: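 Compounds in DMSO, alongside positive and negative controls, were pinned onto PGC/ERR cells (2,000 per well). Exposure lasted 17.5 hours at 37 C, followed by a 30-minute CellTiter-Fluor incubation and fluorescence reading.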

[8] = target: Thyrotropin receptor (Homo sapiens) (UniProt P16473); test: qHTS assay to identify small molecule agonists of the thyroid stimulating hormone receptor (TSHR) signaling pathway (AID 1224843; calls by dose curve; also: nearly all actives have a fitted effect of over 45% in size)
Sequence of Thyrotropin receptor (Homo sapiens) (P16473 whole entry, looked up): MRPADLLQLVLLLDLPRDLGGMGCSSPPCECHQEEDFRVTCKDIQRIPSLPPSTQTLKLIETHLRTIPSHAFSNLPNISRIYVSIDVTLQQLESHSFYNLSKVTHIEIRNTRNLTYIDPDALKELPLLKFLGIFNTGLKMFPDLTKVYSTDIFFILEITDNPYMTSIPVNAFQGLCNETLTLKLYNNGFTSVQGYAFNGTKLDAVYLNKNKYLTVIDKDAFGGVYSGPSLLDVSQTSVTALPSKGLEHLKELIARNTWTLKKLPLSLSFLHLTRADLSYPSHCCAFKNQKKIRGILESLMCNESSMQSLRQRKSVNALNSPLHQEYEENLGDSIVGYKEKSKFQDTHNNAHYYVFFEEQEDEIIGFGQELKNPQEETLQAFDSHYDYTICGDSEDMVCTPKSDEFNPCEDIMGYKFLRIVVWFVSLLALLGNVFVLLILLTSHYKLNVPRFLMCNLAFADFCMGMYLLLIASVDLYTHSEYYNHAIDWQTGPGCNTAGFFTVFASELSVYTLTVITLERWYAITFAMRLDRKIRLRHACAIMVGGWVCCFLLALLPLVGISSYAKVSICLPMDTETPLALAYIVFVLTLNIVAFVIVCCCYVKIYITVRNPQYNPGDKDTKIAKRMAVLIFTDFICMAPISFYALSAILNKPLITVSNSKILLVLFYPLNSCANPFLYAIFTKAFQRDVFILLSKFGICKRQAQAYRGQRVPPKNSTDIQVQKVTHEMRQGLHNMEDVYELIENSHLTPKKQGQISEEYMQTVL
Method in brief: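 Steps: seed 800 TSHR-HEK293 cells per well; add test compound and hold 30 min at ambient temperature; dispense cAMP-d2 then anti-cAMP cryptate; incubate 1 h at ambient; measure fluorescence intensity.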

[9] = qHTS assay to identify small molecule agonists of the hypoxia (HIF-1) signaling pathway - cell viability counter screen (AID 1224844; calls by dose curve; also: nearly all actives have a fitted effect of over 50% in size)
Method in brief: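 Luminescent ATP content (CellTiter-Glo, 30 min, room temperature) served as the viability measure in HRE-bla ME-180 cells exposed to compounds for 17 hrs in low-serum medium (0.5% dialyzed FBS).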

[10] = qHTS assay to identify small molecule agonists of H2AX (AID 1224845; active = well fitted activation curve with a large enough effect in the signal ratio in the repeat runs, not every such curve was filed as active; the % refers to the signal ratio)
Method in brief: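 Wild-type CHO-K1 cells, plated overnight, exposed 3hr at 37C to 15 concentrations (0.76% DMSO final). Lysed, then HTRF anti-pH2AX (S139) cryptate and anti-H2AX-d2 antibodies, 24 hr room temperature; 665/620 nm emission read.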

[11] = qHTS assay to identify small molecule agonists of the hypoxia (HIF-1) signaling pathway (AID 1224846; active = well fitted activation curve with a large enough effect in the signal ratio in the repeat runs, not every such curve was filed as active; the % refers to the signal ratio)
Method in brief: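 Measured by blue/green FRET after loading CCF4-AM: beta-lactamase expressed from a hypoxia response element in ME-180 cells. Test agents were delivered in DMSO and left 17 hrs; cells had been plated 5 hrs earlier in low-serum (0.5% dialyzed FBS) medium.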

[12] = qHTS assay to identify small molecule agonists of H2AX - cell viability counter screen (AID 1224847; calls by dose curve; also: top concentration of the series differs between compounds; nearly all actives have a fitted effect of over 30% in size)
Method in brief: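 After overnight plating of 1000 CHO-K1 cells per well, a 15-concentration compound series was applied for 3 hr at 37C. Luminescence from CellTiter-Glo, read following 30 min at room temperature, reflected cell viability.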

[13] = qHTS RealTime-Glo MT Cell Viability Assay in HepG2 cells - 24 hour (AID 1224867); also: nearly all actives have a fitted effect of over 50% in size
Method in brief: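 Tox21 10K library screened in qHTS format on HepG2 cells carrying RealTime-Glo reagents. Compounds were added after a 5 h preincubation, and the luminescent signal from continuous culture was measured repeatedly during 40 h treatment.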

[14] = qHTS assay to identify small molecule antagonists of the constitutive androstane receptor (CAR) signaling pathway - cell viability counter screen (AID 1224837); also: nearly all actives have a fitted effect of over 45% in size
Method in brief: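 Fluorescence from CellTiter-Fluor served as the viability signal. Human hepatoma HepG2 cells stably bearing hCAR and CYP2B6-2.2kb received compound plus CITCO (50 nM final) for 23 hr.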

[15] = target: Nuclear receptor subfamily 1 group I member 3 (Homo sapiens) (UniProt Q14994); test: qHTS assay to identify small molecule agonists of the constitutive androstane receptor (CAR) signaling pathway (AID 1224839);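 also: HepG2 cells stably carrying human CAR and a CYP2B6 luciferase reporter; nearly all actives have a fitted effect of over 15% in size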
Sequence of Nuclear receptor subfamily 1 group I member 3 (Homo sapiens) (Q14994 whole entry, looked up): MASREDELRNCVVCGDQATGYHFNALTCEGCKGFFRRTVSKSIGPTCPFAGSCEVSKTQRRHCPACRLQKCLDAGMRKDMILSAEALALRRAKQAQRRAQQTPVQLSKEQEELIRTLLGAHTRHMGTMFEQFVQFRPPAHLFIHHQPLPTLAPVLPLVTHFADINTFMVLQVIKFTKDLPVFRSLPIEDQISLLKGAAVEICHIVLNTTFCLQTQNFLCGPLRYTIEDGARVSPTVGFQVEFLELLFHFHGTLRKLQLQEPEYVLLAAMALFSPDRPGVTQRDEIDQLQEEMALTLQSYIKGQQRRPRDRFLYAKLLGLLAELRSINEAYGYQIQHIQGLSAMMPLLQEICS
Method in brief: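 Using human hepatoma HepG2 cells engineered with hCAR and a CYP2B6-2.2kb reporter, 15-concentration compound series were incubated 24 h alongside PK11195 at 0.75 uM final, with luminescence quantified afterwards.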

[16] = qHTS assay to identify small molecule antagonists of the estrogen related receptor signaling pathway with the pleiotropic PPARgamma coactivator (PGC) from Tox21 10K library (AID 1224841; call rule not given here; also: actives are mostly falling curves and most rising ones were filed inactive; nearly all actives have a fitted effect of over 50% in size)
Method in brief: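 Compound exposure ran 18 hours at 37 C in PGC/ERR cells (2,000/well) that had first rested 6 hours in a 37 C/5% CO2 incubator. Luciferase activity was then detected with One-Glo after a 30-minute room-temperature step.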

[17] = qHTS assay to identify small molecule agonists of the estrogen related receptor signaling pathway with the pleiotropic PPARgamma coactivator (PGC) from Tox21 10K library (AID 1224842); also: nearly all actives have a fitted effect of over 15% in size
Method in brief: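 PGC/ERR reporter cell line, 2,000 cells per well, incubated 6 h at 37 C before 23 nL compound in DMSO was added. After 18 h at 37 C, One-Glo luminescence read following 30 min at room temperature.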

[18] = qHTS assay to identify small molecule antagonists of the estrogen related receptor (ERR) signaling pathway from Tox21 library (AID 1224848); also: nearly all actives have a fitted effect of over 50% in size
Method in brief: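 Luminescent reporter read-out (ONE-Glo) from NTP's ERR cell line after 18 h treatment at 37 C with DMSO-dissolved Tox21 compounds; cells pre-plated 6 h beforehand at 2,000 per well.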

[19] = qHTS assay to identify small molecule agonists of the estrogen related receptor (ERR) signaling pathway from Tox21 library (AID 1224849; calls by dose curve; also: nearly all actives have a fitted effect of over 15% in size); details: ERR reporter cell line, ONE-Glo luciferase, 18 h; at 92.4 µM (top of the series) unless noted
Method in brief: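 We plated ERR reporter cells, waited 6 h, added compounds in DMSO by pin tool and incubated them 18 h at 37 C. ONE-Glo was then added and luminescence read after 30 min.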

[20] = target: Nuclear receptor subfamily 1 group I member 3 (Homo sapiens) (UniProt Q14994); test: qHTS assay to identify small molecule antagonists of the constitutive androstane receptor (CAR) signaling pathway (AID 1224838);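 also: HepG2 cells stably expressing hCAR with CYP2B6 luciferase reporter stimulated by CITCO; nearly all actives have a fitted effect of over 40% in size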
Method in brief: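 Quantitative HTS in double-stable HepG2-CYP2B6-hCAR cells. After 4 h plating, cells get compound (15 concentrations) and CITCO at 50 nM final, incubate 24 h at 37 C, then ONE-Glo luminescence is read.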
% is scaled to controls: 0 for no effect and ±100 for the full control effect.

CC(C)(C)OC=O
inactive: outcome [1] | outcome [2] | Potency [3] | outcome [4] | Potency [5] | outcome [6] | outcome [7] | Potency [8] | outcome [9] | outcome [10] | outcome [11] | outcome [12] | outcome [13]

CC(C)OCCO
inactive: outcome [1] | outcome [2] | Potency [3] | outcome [4] | Potency [5] | outcome [14] | Potency [15] | outcome [7] | Potency [16] | Potency [17] | outcome [9] | outcome [10] | outcome [12] | outcome [18] | activity change, positive = activation [19] 6.53% | outcome [13]

CC(CN1CC(=O)NC(=O)C1)N1CC(=O)NC(=O)C1 (centres undefined)
inactive: outcome [1] | outcome [2] | Potency [3] | outcome [4] | Potency [5] | outcome [14] | Potency [15] | outcome [7] | Potency [16] | Potency [17] | outcome [9] | outcome [10] | outcome [11] | outcome [12] | outcome [18] | activity change, positive = activation [19] -5.55% | outcome [13]

c1cc2ccc3ccc4ccc5cccc6c(c1)c2c3c4c56
inactive: activity change, negative = cytotoxicity [1] 4.71% [at 3.27 µM] | activity, negative = inhibition [2] -1.28% [at 3.27 µM] | activation [3] -0.114% [at 3.75 µM] | viability change, negative = cytotoxic [4] 2.9% [at 3.27 µM] | activity change, negative = inhibition [5] 1.19% [at 4.07 µM] | activity change, negative = cytotoxicity [14] 2.07% [at 3.26 µM] | activation [15] 5.04% [at 3.27 µM] | viability change, negative = cytotoxic [7] -0.219% [at 3.27 µM] | activation [8] 11.3% [at 3.27 µM] | activity change, negative = cytotoxicity [9] -14.1% [at 2.72 µM] | activation (H2AX phosphorylation) [10] -2.49% [at 5.45 µM] | activation [11] 6.16% [at 2.67 µM] | activity change, negative = cytotoxicity [12] 0.956% [at 5.43 µM] | activity change, negative = cytotoxicity [13] -0.157% [at 2.72 µM]

N#CC1(N)CCCCC1
inactive: outcome [1] | outcome [2] | Potency [3] | outcome [4] | Potency [5] | outcome [14] | Potency [15] | outcome [7] | Potency [8] | outcome [10] | outcome [11] | outcome [12] | outcome [13]

COC(=O)N/N=C/c1c[n+]([O-])c2ccccc2[n+]1[O-]
inactive: outcome [1] | outcome [2] | Potency [3] | outcome [4] | Potency [5] | outcome [14] | Potency [15] | outcome [7] | Potency [16] | Potency [17] | Potency [8] | outcome [9] | outcome [11] | outcome [12] | outcome [18] | activity change, positive = activation [19] 16.4% [at 42.5 µM] | outcome [13]

BrCCOc1ccccc1
inactive: outcome [1] | outcome [2] | Potency [3] | outcome [4] | Potency [5] | outcome [14] | outcome [7] | Potency [16] | Potency [17] | outcome [9] | outcome [10] | outcome [11] | outcome [12] | outcome [18] | outcome [13]

Nc1ccc(C(=O)NCC(=O)O)cc1
inactive: outcome [1] | outcome [2] | Potency [3] | outcome [4] | Potency [5] | outcome [6] | outcome [7] | outcome [9] | outcome [10] | outcome [11] | outcome [12] | outcome [13]

CC/C=C\CCCCCCCCCCOC(C)=O
inactive: outcome [1] | outcome [2] | Potency [3] | outcome [4] | outcome [6] | outcome [14] | outcome [20] | Potency [15] | outcome [7] | Potency [16] | Potency [17] | Potency [8] | outcome [10] | outcome [12] | outcome [18] | activity change, positive = activation [19] 0.807% | outcome [13]
